Hits are enriched below; roughly 1.2% of the tested compounds scored in any of these assays.
Avidin bead fluor: compound fluoresces at 488/530 nm on avidin beads | AID 1775 | fluorescence (KMESF) at 10 µM | compound fluorescence 488/530 nm, flow cytometry; active compounds read high | actives 0.38% (n = 220,000); in the data active = fluorescence above about 47
GSH fluor: GSH bead compound fluorescence profile; GSH beads flow cytometry, compound fluorescence 488/530 nm; active compounds read high; fluorescence (KMESF) at 10 µM; actives 0.25% (n = 190,000); in the data active = fluorescence above about 89;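 note: glutathione beads carrying GST-tagged Bcl family fusion proteins plus one bare bead set; values are compound well signal with DMSO vehicle wells as background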
RGS8-Gao: human RGS8-Galphao interaction regulation; multiplexed bead flow cytometry, RGS8-Galphao binding; actives lie on both sides; response (percent of control binding), % at 10 µM; actives 0.34% (n = 220,000); in the data active = response below about 60% or above about 140%; inactive = in between;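 note: Galphao activated as the GDP aluminium fluoride complex binding bead-coupled RGS8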
Target sequence (P09471 whole entry, looked up): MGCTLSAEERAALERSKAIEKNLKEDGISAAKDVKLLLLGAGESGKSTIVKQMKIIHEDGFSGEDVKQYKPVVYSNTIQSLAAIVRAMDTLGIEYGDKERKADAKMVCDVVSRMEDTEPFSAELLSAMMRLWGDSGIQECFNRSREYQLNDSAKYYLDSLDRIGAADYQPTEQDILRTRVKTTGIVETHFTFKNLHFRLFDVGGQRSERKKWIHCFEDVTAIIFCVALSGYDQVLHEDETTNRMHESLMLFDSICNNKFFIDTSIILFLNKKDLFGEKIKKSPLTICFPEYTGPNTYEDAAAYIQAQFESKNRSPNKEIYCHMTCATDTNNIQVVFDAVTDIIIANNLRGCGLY
RGS16-Gao HTS: regulators of human RGS16-Galphao interaction; O15492+P09471; bead-based flow cytometry RGS16-Galphao binding, fluorescence; actives lie on both sides; binding response (% of control), % at 10 µM; actives 0.38% (n = 220,000); AID 1441;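 note: Galphao activated by GDP with aluminum fluoride before binding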
Target sequence (O15492 whole entry, looked up): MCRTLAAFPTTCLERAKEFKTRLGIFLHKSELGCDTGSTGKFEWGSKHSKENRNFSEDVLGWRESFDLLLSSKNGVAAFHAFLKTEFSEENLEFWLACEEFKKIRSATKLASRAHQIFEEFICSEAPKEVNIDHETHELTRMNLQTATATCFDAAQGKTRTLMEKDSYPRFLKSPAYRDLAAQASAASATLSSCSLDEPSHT
Target sequence (P09471 whole entry, looked up): as the sequence (P09471 whole entry, looked up) above
RGS7-Gao reg: modulates binding of RGS7 to human Galphao; binding response (% of control), % at 10 µM; Multiplexed bead flow cytometry; actives lie on both sides; actives 0.35% (n = 220,000); P09471; in the data active = binding response below about 49% or above about 150%; inconclusive = no clear call, values can overlap the other calls; inactive = in between;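 note: fluorescent Galphao held in activated GDP-AlF4 state binding bead-coupled RGS7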
RGS4-Gao reg: modulates binding of RGS4 to human Galphao; Multiplexed bead flow cytometry; actives lie on both sides; binding response (% of control), % at 10 µM; actives 0.33% (n = 220,000); AID 1415; in the data active = binding response below about 49% or above about 150%; inactive = in between;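 note: fluorescent Galphao activated with aluminum fluoride binding bead-coupled RGS4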
RGS4-Gao HTS: modulates binding between human RGS4 and Galphao; RGS4–Galpha-o binding response, % at 10 µM; actives 99% (n = 1,600); multiplexed bead flow cytometry, RGS–Galpha-o binding; shares compounds with RGS16-Gao HTS; AID 1504;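 note: fluorescently labeled Galpha-o bound to GDP with aluminium fluoride binding biotinylated RGS beads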
Avidin counter: biotin-avidin bead binding disruption counter-screen. 1,700 tested, under 10 active. streptavidin beads, fluorescein-biotin binding, flow cytometry. shares compounds with RGS16-Gao HTS. inhibition, % at 10 µM;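 active = inhibition above 50%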;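 note: median green fluorescence of gated singlet beads compared with DMSO control wells; 0% = DMSO wells and 100% = complete loss of bead fluorescence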
RGS8-Gao single: RGS8-Galphao interaction regulation, single point confirmation; bead-based flow cytometry RGS8-Galphao binding, fluorescence; actives lie on both sides; binding response (% of control), % at 10 µM; actives 3% (n = 1,700); shares compounds with RGS16-Gao HTS; AID 1836; in the data active = binding response below about 72% or above about 130%; inactive = in between;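 note: Galphao activated as GDP AlF4 complex before binding bead RGS8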
RGS7-Gao confirm: RGS7-Galphao interaction regulation, single point confirmation. shares compounds with RGS16-Gao HTS. bead-based flow cytometry RGS7-Galphao binding; actives lie on both sides. response (percent of control binding), % at 10 µM. actives 7.8% (n = 1,700); in the data active = response below about 75% or above about 130%; inactive = in between;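 note: fluorescent Galphao activated with GDP and aluminum fluoride binding bead-coupled RGS7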
RGS16-Gao single: confirmation of regulators of human RGS16-Galphao interaction. shares compounds with RGS16-Gao HTS. bead-based flow cytometry, RGS16-Galphao binding; actives lie on both sides. response (% of control binding), % at 10 µM. actives 4% (n = 1,700). AID 1838; in the data active = response below about 74% or above about 130%; inactive = in between;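 note: Galphao activated as the GDP aluminium fluoride complex binding bead-coupled RGS16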
RGS4-Gao single: RGS4-Galphao interaction regulation, single point confirmation; shares compounds with RGS16-Gao HTS; RGS4-Galphao binding, multiplexed bead flow cytometry; actives lie on both sides; binding response (% of control), % at 10 µM; actives 4% (n = 1,700); AID 1840; in the data active = binding response below about 74% or above about 130%; inactive = in between
RGS19-Gao single: RGS19-Galphao interaction regulation, single point confirmation | AID 1841 | bead-based flow cytometry RGS19-Galphao binding; actives lie on both sides | shares compounds with RGS16-Gao HTS | actives 5% (n = 1,700) | response (percent of control binding), % at 10 µM; in the data active = response below about 50% or above about 160%; inactive = in between;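 note: 100% = no compound control and 0% = blank background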
An asterisk follows results filed as active; [ ] = dose if it differs, or a comment. Unless noted, the rule behind the calls is not given here.

`CCOC(=O)C(=Cc1ccc(-n2ccnc2)cc1)C(=O)OCC` gave Avidin bead fluor -2, GSH fluor 10, RGS8-Gao 6.7*, RGS16-Gao HTS -2.5*, RGS7-Gao reg inconclusive, RGS4-Gao reg 4.6*, Avidin counter -1.9, RGS8-Gao single 100.0, RGS7-Gao confirm 105.2, RGS16-Gao single 100.4, RGS4-Gao single 103.3 and RGS19-Gao single 94.1.
Screening CC(=O)Nc1nc(COc2ccccc2)cs1 returned Avidin bead fluor 7, GSH fluor 20, RGS8-Gao 97.3, RGS16-Gao HTS 96.4, RGS7-Gao reg 99.0 and RGS4-Gao reg 101.2.
Screening CC(CCn1cccn1)NC(=O)CCc1nnc(C2CCCCC2)o1 (stereo not given) returned Avidin bead fluor 11, GSH fluor 18, RGS8-Gao 103.7, RGS16-Gao HTS 103.6, RGS7-Gao reg 102.6 and RGS4-Gao reg 96.9.
Cc1ccsc1/C=N/n1c(-c2cc(-c3ccccc3)n[nH]2)n[nH]c1=S was read as Avidin bead fluor 9, RGS8-Gao 101.2, RGS16-Gao HTS 101.8, RGS7-Gao reg inconclusive and RGS4-Gao reg 100.5.
`O=C(c1cnccn1)N(Cc1cccs1)C1(C(=O)NC2CCCC2)CCCCC1` gave Avidin bead fluor 4, GSH fluor 86, RGS8-Gao 81.1, RGS16-Gao HTS 51.6, RGS7-Gao reg 95.8 and RGS4-Gao reg 91.1.
For O=C1CN(C(=O)CNCc2cccc(Cl)c2)c2ccccc2N1 the results were Avidin bead fluor 6, RGS8-Gao 96.9, RGS16-Gao HTS 92.0, RGS7-Gao reg inconclusive and RGS4-Gao reg 90.3.
For Cc1ccc2nc(-c3ccc(NC(=O)CN4C(=O)c5ccccc5C4=O)cc3)sc2c1 the results were Avidin bead fluor 11, GSH fluor 19, RGS8-Gao 99.2, RGS16-Gao HTS 100.4, RGS7-Gao reg 107.8 and RGS4-Gao reg 99.9.
`C/C(=N\NC(=O)C(=O)Nc1c(C)n(C)n(-c2ccccc2)c1=O)c1ccncc1` gave Avidin bead fluor 11, RGS8-Gao 100.8, RGS16-Gao HTS 103.8, RGS7-Gao reg inconclusive and RGS4-Gao reg 111.7.
Nc1ccc(N2CCN(C(=O)c3cccs3)CC2)cc1 was read as Avidin bead fluor 3, GSH fluor 46, RGS8-Gao 91.7, RGS16-Gao HTS 84.6, RGS7-Gao reg 85.1 and RGS4-Gao reg 83.4.
CCC1ON(c2ccccc2)C2c3nc4ccccc4n3CC12 (stereo not given) was read as Avidin bead fluor 22, RGS8-Gao 103.4, RGS16-Gao HTS 110.3, RGS7-Gao reg inconclusive and RGS4-Gao reg 109.5.
`CCn1nnc(NC(=O)CSc2ccc(Cl)cc2)n1` gave GSH fluor 34, Avidin counter -0.5, RGS8-Gao single 96.8, RGS7-Gao confirm 90.0, RGS16-Gao single 100.0, RGS4-Gao single 92.7 and RGS19-Gao single 114.3.
Oc1ccccc1-c1nc(/C=C/c2ccccc2)nn1-c1ccccc1 was read as Avidin bead fluor 18, GSH fluor 9, RGS8-Gao 117.1, RGS16-Gao HTS 197.5*[activator], RGS7-Gao reg 105.6, RGS4-Gao reg 106.9, RGS4-Gao HTS 106.9*, Avidin counter -0.5, RGS8-Gao single 102.3, RGS7-Gao confirm 107.5, RGS16-Gao single 103.8, RGS4-Gao single 106.8 and RGS19-Gao single 89.6.
Cc1ccc(-n2sc3ccccc3c2=O)cc1S(=O)(=O)N1CCCCC1 was read as Avidin bead fluor 7, GSH fluor 6, RGS8-Gao 43.1*, RGS16-Gao HTS -11.6, RGS7-Gao reg 97.0, RGS4-Gao reg 74.8 and RGS4-Gao HTS 74.8*.
For COc1ccc(OC)c(-c2cc(C(F)(F)F)c3c(n2)sc2c(O)cc(=O)[nH]c23)c1 the results were Avidin bead fluor 6, GSH fluor 9, RGS8-Gao 102.9, RGS16-Gao HTS 102.2, RGS7-Gao reg 104.0 and RGS4-Gao reg 102.9.
Cc1ccc(CN2CCN(/N=C/c3cccnc3)CC2)cc1 was read as Avidin bead fluor 6, GSH fluor 12, RGS8-Gao 125.2, RGS16-Gao HTS 260.5*[activator], RGS7-Gao reg 110.1, RGS4-Gao reg 110.4, RGS4-Gao HTS 110.4*, Avidin counter 2.8, RGS8-Gao single 99.5, RGS7-Gao confirm 100.4, RGS16-Gao single 98.7, RGS4-Gao single 97.9 and RGS19-Gao single 84.6.
For O=C(/C=C/c1ccc2c(c1)OCO2)Nc1nc(-c2ccc(F)cc2)cs1 the results were Avidin bead fluor 7, GSH fluor 12, RGS8-Gao 118.5, RGS16-Gao HTS 183.5*[activator], RGS7-Gao reg 101.8, RGS4-Gao reg 82.0, RGS4-Gao HTS 82.0*, Avidin counter 1.2, RGS8-Gao single 102.4, RGS7-Gao confirm 104.0, RGS16-Gao single 100.6, RGS4-Gao single 98.3 and RGS19-Gao single 88.5.
Nc1ccc(-c2ccc(N)cc2C(F)(F)F)c(C(F)(F)F)c1 was read as Avidin bead fluor 123*, GSH fluor 24, RGS8-Gao 101.1, RGS16-Gao HTS 109.7, RGS7-Gao reg 203.8*[activator], RGS4-Gao reg 118.0, RGS4-Gao HTS 118.0*, Avidin counter -2.3, RGS8-Gao single 100.7, RGS7-Gao confirm 100.7, RGS16-Gao single 97.4, RGS4-Gao single 96.7 and RGS19-Gao single 105.4.
`COc1ccc(NC(=O)CN2CCN(CC(=O)Nc3ccc4c(c3)OCO4)CC2)cc1` gave Avidin bead fluor 4, GSH fluor 35, RGS8-Gao 97.9, RGS16-Gao HTS 98.9, RGS7-Gao reg 95.6 and RGS4-Gao reg 94.1.

Compound activity as filed in PubChem.
